# Measured values as given in PubChem BioAssay.
# Records with an inconclusive call do not appear. Activity calls are given as the source filed them. Unless noted, no stated cut-off is given here; in the data, active means inhibition above about 80%; inactive means the rest.
# Experiments:
# [1] = viability loss in pontine glioma line – cell-based, SU-DIPG-XVII, MIPE5.0, CellTiter-Glo, qHTS, dose response (AID 1347060; cut-off not given, nearly all actives have AC50 up to about 26 µM;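 further: cells exposed to compound for 48 hours before viability readout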); settings: CellTiter-Glo ATP luminescence
# [2] = viability loss in pontine glioma line – cell-based, SU-DIPG-XIII, MIPE5.0, CellTiter-Glo, qHTS, dose response (AID 1347064; cut-off not given, nearly all actives have AC50 up to about 23 µM;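 further: cells exposed to compound for 48 hours before the viability read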); settings: CellTiter-Glo ATP luminescence
# [3] = viability loss in pontine glioma line – cell-based, SU-DIPG-XXV, MIPE5.0, CellTiter-Glo, qHTS, dose response (AID 1347065; cut-off not given, nearly all actives have AC50 up to about 26 µM;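 further: cells exposed to compound for 48 hours before ATP readout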); settings: CellTiter-Glo ATP luminescence
# [4] = JHH-DIPG-1 glioma cell viability, MIPE5.0 library, CellTiter-Glo luminescence, qHTS (AID 1347067; cut-off not given, nearly all actives have AC50 up to about 26 µM;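 further: cells exposed to compound for 48 hours before readout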); settings: JHH-DIPG-1 glioma viability, CellTiter-Glo ATP luminescence
# [5] = growth inhibition of DIPG cells – cell-based, MIPE5.0 library, qHTS (AID 1347068; cut-off not given, nearly all actives have IC50 up to about 30 µM;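 further: cells exposed to compound for 48 hours before viability readout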); settings: SU-DIPG-XXV viability
# [6] = viability loss with induced miR-34 in A549 – imaging, A549 dox-inducible miR-34, nuclei and caspase counts, primary screen (AID 1347080;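 active means compounds whose cell count with miR-34 switched on is under 0.7 times the count with it off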); settings: A549 miR-34 inducible, Hoechst nuclei count, 48 h
# [7] = MELAS cybrid and Rieske KO viability enhancers – cell-based, MELAS cybrids, Rieske KO mouse fibroblasts, CellTiter-Glo, primary screen (AID 1508586;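 active means mean z-score across replicates of 1.96 or higher in either the MELAS or the Rieske mutant cell line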;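 further: z relative to plate mean and SD of compound and empty wells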); settings: low glucose
# [8] = growth inhibition, single agent or in combination, cell-based, chromothripsis tumors, cisplatin or BGB combos (AID 1671449); settings: LFS_MB_P medulloblastoma cells;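 further: cells exposed for 96 hours; 0% = vehicle DMSO and 100% = killing by high DMSO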
# [9] = growth inhibition, single agent and combos, cell-based, chromothripsis tumors, cisplatin or BGB combos (AID 1671450); settings: HDN33 neuroblastoma cells, stronger effect = higher value;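 further: cells exposed to compound for four days; 0% = vehicle DMSO and 100% = cell killing by high DMSO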
# [10] = growth inhibition, single agents and combos, ICB984, cell-based, cisplatin or BGB combos, synergistic combos for chromothripsis tumors (AID 1671451; call rule not given here;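 further: cells exposed for 96 hours before readout; 0% = vehicle DMSO and 100% = killing by high DMSO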); settings: ICB984 medulloblastoma cells, drug combinations, stronger effect = higher value
# [11] = growth inhibition, single agents and combos, LFS_MB_1R, cell-based, cisplatin or BGB combos, synergistic combos for chromothripsis tumors (AID 1671452); settings: LFS_MB_1R medulloblastoma cells, stronger effect = higher value;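 further: cells exposed for 96 hours before readout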
# [12] = growth inhibition, single agents and combos, HTB85, cell-based, BGB or cisplatin IC20 combos, synergistic combos for chromothripsis tumors (AID 1671453); settings: HTB85 osteosarcoma cells, drug combinations, stronger effect = higher value;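 further: cells exposed for 96 hours before readout; 0% = vehicle DMSO and 100% = high DMSO killing control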
# [13] = growth inhibition, single agents and combos, CRL2098, cell-based, BGB or cisplatin IC20 combos, synergistic combos for chromothripsis tumors (AID 1671454); settings: CRL2098 osteosarcoma cells, drug combinations, stronger effect = higher value;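 further: cells exposed for 96 h before readout; 0% = vehicle DMSO and 100% = killing by high DMSO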
# [14] = growth inhibition, single agents and combos, HD-MB03, cell-based, BGB or cisplatin IC20 combos, synergistic combos for chromothripsis tumors (AID 1671455; in the data active means inhibition above about 83%;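 further: 0% = vehicle DMSO and 100% = high DMSO as cytotoxic control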); settings: HD-MB03 medulloblastoma cells, stronger effect = higher value
# [15] = growth inhibition, single agents and combos, UWB1.289, cell-based, BGB or cisplatin combos, synergistic combos for chromothripsis tumors (AID 1671456); settings: UWB1.289 ovarian carcinoma cells, stronger effect = higher value;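 further: cells exposed to compound for four days; 0% = vehicle DMSO and 100% = killing by high DMSO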
# [16] = growth inhibition, MDA-MB-436, cell-based, BGB or cisplatin combos, synergistic combos for chromothripsis tumors (AID 1671458; call rule not given here;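 further: cells exposed for 96 hours; 0% = vehicle DMSO and 100% = killing by high DMSO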); settings: MDA-MB-436 breast carcinoma growth inhibition, drug combinations, stronger effect = higher value
# [17] = BT084 cell growth, single and combined drugs, ICGC_MB145, cisplatin and BGB IC40 combos (AID 1671461); settings: BT084 medulloblastoma cells, drug combinations, stronger effect = higher value;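 further: cells exposed to drugs for 96 hours; 0% = vehicle DMSO and 100% = high DMSO full killing control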
# [18] = RCMB18 cell growth, single agent and combined, cisplatin and BGB IC40 combos (AID 1671462); settings: RCMB18 medulloblastoma cells, stronger effect = higher value;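 further: cells exposed to compound for four days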
# [19] = CRL1545 cell growth, single agent and combined, cisplatin and BGB IC20 combos (AID 1671464); settings: CRL1545 osteosarcoma cells, stronger effect = higher value;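 further: cells exposed to compound for 96 hours before readout; 0% = vehicle DMSO and 100% = high DMSO killing control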
# [20] = measured here: combination with BGB IC40, at 0.05 µM
# [21] = measured here: with BGB IC20 combination, at 0.5 µM
# [22] = measured here: with cisplatin IC20 combination, at 0.5 µM
# [23] = measured here: combination with cisplatin, at 0.5 µM
compound,measurement,setting,value
CC(=O)Nc1ccc(C(=O)Nc2ccccc2N)cc1,AC50,[1],13.2 µM (active)
same,AC50,[2],9.34 µM (active)
same,AC50,[3],9.34 µM (active)
same,AC50,[4],10.5 µM (active)
same,IC50,[5],10.5 µM (active)
same,fold change,"[6]; stronger effect = lower value, cell number ratio, induced over uninduced",0.986 (inactive)
same,fold change,[6]; measured here: relative caspase fold change +Dox/-Dox,1.15
same,cell count,"[6]; measured here: total cells with miR-34 induction, stronger effect = lower value",4760
same,cell count,[6]; measured here: total cells without miR-34 induction,4820
same,z-score,"[7]; MELAS cybrid survival, CellTiter-Glo 48 h, stronger effect = higher value",-0.168 (inactive)
same,z-score,"[7]; Rieske KO mouse fibroblast survival, CellTiter-Glo 72 h",-0.712
same,inhibition,"[8]; at 0.5 µM, stronger effect = higher value",88.2% (active)
same,inhibition,"[8]; measured here: combination with BGB IC20, at 0.005 µM",-32.9%
same,inhibition,"[8]; measured here: combination with BGB IC40, at 0.005 µM",90.3%
same,inhibition,[8]; [20],-22.7%
same,inhibition,"[8]; measured here: combination with cisplatin, at 0.5 µM, stronger effect = higher value",113%
same,inhibition,"[8]; measured here: combination with cisplatin, at 5 µM, stronger effect = higher value",85.2%
same,inhibition,"[9]; BGB combo, at 5 µM",47.2%
same,inhibition,[9]; at 0.5 µM,8.49% (inactive)
same,inhibition,"[9]; cisplatin combo, at 5 µM",53.7%
same,inhibition,[9]; [21],4.99%
same,inhibition,[9]; [22],18.6%
same,inhibition,"[9]; single agent, at 5 µM",41.8%
same,inhibition,"[10]; BGB IC20 combo, at 0.005 µM",-11.5%
same,inhibition,"[10]; BGB IC40 combo, at 0.005 µM",-4.35%
same,inhibition,"[10]; BGB IC40 combo, at 0.05 µM",23.2%
same,inhibition,[10]; at 0.5 µM,-24.7% (inactive)
same,inhibition,"[10]; cisplatin combo, at 0.05 µM",19.5%
same,inhibition,"[10]; cisplatin combo, at 0.5 µM",-38.2%
same,inhibition,"[10]; cisplatin combo, at 5 µM",-5.64%
same,inhibition,"[10]; measured here: 5 uM single agent, at 5 µM",-13.9%
same,inhibition,[11]; at 0.5 µM,-13.9% (inactive)
same,inhibition,[11]; [20],-36.6%
same,inhibition,[11]; [23],-17.4%
same,inhibition,"[11]; measured here: combination with cisplatin, at 5 µM",75.4%
same,inhibition,[12]; at 0.5 µM,3.06% (inactive)
same,inhibition,"[12]; measured here: with BGB IC20, at 0.5 µM",23.1%
same,inhibition,"[12]; measured here: with BGB IC20, at 5 µM",53.4%
same,inhibition,"[12]; measured here: with cisplatin IC20, at 0.5 µM",-11.1%
same,inhibition,"[12]; measured here: with cisplatin IC20, at 5 µM",56.6%
same,inhibition,"[12]; single agent, at 5 µM",37.1%
same,inhibition,[13]; at 0.5 µM,-31.5% (inactive)
same,inhibition,"[13]; measured here: combination with BGB at IC20, at 0.5 µM",-48.1%
same,inhibition,"[13]; measured here: combination with cisplatin at IC20, at 0.5 µM",-8.49%
same,inhibition,[14]; at 0.5 µM,-2.82% (inactive)
same,inhibition,"[14]; measured here: combo with BGB at IC20, at 0.5 µM",-7.4%
same,inhibition,"[14]; measured here: combo with cisplatin at IC20, at 0.5 µM",-4.11%
same,inhibition,[15]; at 0.5 µM,0.73% (inactive)
same,inhibition,"[15]; measured here: inhibition with BGB combination, at 0.05 µM",-12.2%
same,inhibition,"[15]; measured here: inhibition with cisplatin combination, at 0.05 µM",-6.67%
same,inhibition,[16]; at 0.5 µM,-2.64% (inactive)
same,inhibition,"[16]; measured here: BGB combination, at 0.5 µM",6.02%
same,inhibition,"[16]; measured here: BGB combination, at 5 µM",12.4%
same,inhibition,"[16]; measured here: cisplatin combination, at 0.5 µM",-26.9%
same,inhibition,"[16]; measured here: cisplatin combination, at 5 µM",14.4%
same,inhibition,[17]; at 0.5 µM,25.3% (inactive)
same,inhibition,"[17]; cisplatin combination, at 0.5 µM",14.2%
same,inhibition,"[17]; cisplatin combination, at 5 µM",63.9%
same,inhibition,"[17]; measured here: BGB IC40 combination 0.05 uM, at 0.05 µM",-33.4%
same,inhibition,"[17]; single agent, at 5 µM",40.7%
same,inhibition,[18]; at 0.5 µM,16.2% (inactive)
same,inhibition,"[18]; cisplatin combo, at 5 µM",82.6%
same,inhibition,"[18]; measured here: BGB IC40 combination, at 0.05 µM",-4.7%
same,inhibition,[18]; [23],20.8%
same,inhibition,"[18]; single agent, at 5 µM",47.6%
same,inhibition,[19]; at 0.5 µM,35.2% (inactive)
same,inhibition,[19]; [21],11.6%
same,inhibition,[19]; [22],46.2%
same,inhibition,"[19]; single agent, at 0.05 µM",-7.31%
same,inhibition,"[19]; single agent, at 5 µM",44%
